TDP1 inh – blocks human tyrosyl-DNA phosphodiesterase 1 | 350,000 tested, 0.28% active | recombinant TDP1, AlphaScreen DNA substrate cleavage | Potency, µM (doses to about 130 µM), actives largely listed as inhibitors; also: nearly all actives have a fitted effect of over 40% in size
Target sequence (Q9NUW8 whole entry, looked up): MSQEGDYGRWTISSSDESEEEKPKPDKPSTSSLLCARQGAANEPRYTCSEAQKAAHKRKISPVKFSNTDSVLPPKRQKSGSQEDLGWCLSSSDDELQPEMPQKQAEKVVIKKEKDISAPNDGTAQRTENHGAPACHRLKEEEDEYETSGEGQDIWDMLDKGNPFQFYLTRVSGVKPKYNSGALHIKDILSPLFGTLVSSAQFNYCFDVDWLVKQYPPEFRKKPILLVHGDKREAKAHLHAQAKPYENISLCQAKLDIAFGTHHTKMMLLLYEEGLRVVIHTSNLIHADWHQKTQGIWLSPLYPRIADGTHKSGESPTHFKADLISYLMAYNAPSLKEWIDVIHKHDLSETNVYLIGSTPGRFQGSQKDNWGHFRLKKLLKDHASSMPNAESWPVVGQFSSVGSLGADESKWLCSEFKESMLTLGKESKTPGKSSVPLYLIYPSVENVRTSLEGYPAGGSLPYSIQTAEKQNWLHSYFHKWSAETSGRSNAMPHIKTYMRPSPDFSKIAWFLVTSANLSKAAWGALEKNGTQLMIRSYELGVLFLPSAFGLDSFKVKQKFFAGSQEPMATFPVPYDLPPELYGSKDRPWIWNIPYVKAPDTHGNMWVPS
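Here, a 5' biotin and 3' phosphotyrosine-FITC DNA oligonucleotide reports Tdp1 activity: intact substrate bridges AlphaScreen beads, while cleavage leaves a 3' phosphate and drops signal. All incubations at room temperature.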
DT40 TDP1 no CPT – qHTS for Inhibitors of human tyrosyl-DNA phosphodiesterase 1 (TDP1): qHTS in cells in absence of CPT; DT40 Tdp1-/- hTDP1 cells, no CPT, ATP luminescence, 48 h; Potency, µM (series often up to 46.2 µM), most hits filed as inhibitors; 420,000 tested, 15% active; AID 686978, 2013; also: nearly all actives have a fitted effect of over 55% in size
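DT40 Tdp1-/-;hTDP1 cells, no CPT (DMSO vehicle only), 400 cells/well; compounds pin-transferred; ≥48 hr, 37 °C; CellTiter-Glo 30 min RT dark, luminescence read.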
IL1B secr inh – inflammasome signaling inhibition, IL-1 beta readout; THP-1 LPS/ATP IL-1B secretion, AlphaLISA, 16 h; stronger effect = lower value; activity change, % at 57.5 µM; 360,000 tested, 4.7% active; in the data active = activity change below about -50%; inconclusive = mostly about -30% to -49%
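THP-1 cells pretreated 1 hr with compounds (up to 57.5 uM final), then stimulated with LPS (250 ng/mL final) plus ATP (1.25 mM final); secreted IL-1B measured by AlphaLISA after 16 hr, decreased signal indicating inhibition.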
TGFb SMAD3 inh – inhibitors of TGF-b signaling; HepG2 CAGA-GFP TGF-b/SMAD3 reporter, GFP fluorescence, 18 h; TGF-beta stimulated, 500 pg/mL final; Potency, µM (doses to about 46.1 µM), actives largely listed as inhibitors; 410,000 tested, 1.2% active; AID 588855; also: nearly all actives have a fitted effect of over 65% in size
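First, reporter cells (HEPG2 CAGA-GFP) rested 2 h at 37 degrees C. Next, compounds were pinned in and TGF-beta added to 500 pg/mL final. After 18 h, GFP was imaged per cell and summed per well.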
HepG2 tox – counter-screen for TGF-b inhibitors: cytotoxicity in HepG2 cells | Potency, µM (series often up to 46.1 µM), usual class: cytotoxic | 410,000 tested, 0.76% active | AID 588856 | HepG2 CAGA-GFP viability, ATP luminescence, 18 h
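HepG2 CAGA-GFP cells (1000/well, DMEM with 1% FBS) received compound, then TGF-beta at 500 pg/mL final, and were incubated 18 hours at 37 degrees C. Viability was read by CellTiter-Glo luminescence. Media-only wells were set as complete cell-killing and DMSO as no toxicity.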
TDP1 cell CPT – DT40-hTDP1 cell growth loss with CPT. chicken DT40 Tdp1-/-;hTDP1 cells + 20 nM CPT, ATP luminescence, 48 h. Potency, µM (highest dose often 46.2 µM), actives largely listed as inhibitors. 420,000 tested, 12% active; also: nearly all actives have a fitted effect of over 55% in size
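Cell growth measured by CellTiter-Glo luminescence after a minimum 48 h, 37 C compound exposure with 20 nM CPT in Tdp1-knockout DT40 cells stably expressing hTDP1, seeded 400/well; qHTS titration format.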
A number is an active result; – = inactive; ? = inconclusive; · = no result shown; [ ] = remark or other dose. Only some compounds are listed: those with a hit (about 19% of all), similar ones and a draw of the others. Unless noted, calls follow the shape of the dose curve; as a rule, active = well fitted curve in the direction sought with a large enough effect; inconclusive = small, poorly fitted or top-dose-only effect, or another doubt; inactive = no such curve, though single readings can be large; an effect the other way counts as inactive or inconclusive.

SMILES | TDP1 inh | DT40 TDP1 no CPT | IL1B secr inh | TGFb SMAD3 inh | HepG2 tox | TDP1 cell CPT
CC(C)Cn1c(N)c(C(=O)COC(=O)C2CCCCC2)c(=O)n(C)c1=O | – | 18µM | – | – | – | 16µM
COc1ccc(OC(F)(F)F)cc1CC1(C)C(=O)Nc2cccc(Cl)c21 (centres undefined) | · | 14.6µM | – | ? | – | ?
Cc1ccc(S(=O)(=O)Nc2ccc3c(c2)C(=O)N([C@H](C)CO)C[C@H](C)[C@H](CN(C)C(=O)Nc2cccc4ccccc24)OCCCC[C@@H](C)O3)cc1 | · | 15µM | – | – | – | 21µM
O=C1/C(=C/c2cccnc2)Oc2cc(OS(=O)(=O)c3ccccc3)ccc21 | – | 15.8µM | – | ? | – | ?
O=C(Cc1cn(-c2ccccc2)nc1-c1ccccc1)N1CCCCC1 | · | ? | – | – | – | ?
CCOc1ccc(CNC(=O)Cn2c(=O)c3cccn3c3ccc(F)cc32)cc1 | – | – | · | – | – | –
Cc1ccc(OCc2nc3ccccc3n2C(C)C(=O)Nc2c(C)cccc2C)cc1 (centres undefined) | · | 18µM | – | · | · | ?
CC(=O)Nc1sc(N/N=C/c2ccccc2)nc1-c1ccc(C)cc1 | – | ? | -90 | – | – | ?
CCOC(=O)c1ccc(Nc2nnc(C)c3ccccc23)cc1 | · | 16.4µM | – | – | – | –
Cc1cc(-c2ccccc2)c2c(n1)sc1c(O)cc(=O)[nH]c12 | · | – | – | – | – | –
CN(C)S(=O)(=O)N1CCC(Oc2ccc(C(=O)N3CCCCCC3)cc2)CC1 | · | 13µM | – | – | – | 23µM
CN(C)S(=O)(=O)c1ccc(C(=O)NCCc2ccco2)cc1 | – | 23.1µM | – | – | – | –
Cc1ccc(S(=O)(=O)NCC(c2ccc(N(C)C)cc2)N2CCc3ccccc32)cc1C (centres undefined) | – | 23µM | · | – | – | ?
COc1cc(C2CC(=O)N(CC(=O)Nc3ccccc3F)c3ccccc3S2)cc(OC)c1OC (centres undefined) | – | · | · | – | – | ·
CCC(=O)N=c1sc2cc([N+](=O)[O-])ccc2n1CCOC | – | ? | – | – | – | –
CN1CCN(c2ccc(Cl)cc2NC(=O)c2nn(-c3ccccc3)c(=O)c3ccccc23)CC1 | – | 9.2µM | – | – | – | ?
CC[C@]12c3[nH]c4cc(-c5ccco5)ccc4c3CCN1C(=O)[C@@H](CC(=O)NCCCn1ccnc1)C[C@@H]2C(=O)N1CCN(C(=O)c2ccco2)CC1 | – | – | – | – | – | –
Cc1ccc(NC(=O)N(Cc2ccco2)C(C)c2ccco2)cc1C (centres undefined) | – | 23µM | – | – | – | ?
COc1ccc(-c2nc(-c3ccccc3)c(-c3ccc(F)cc3)[nH]2)c(OC)c1C | · | ? | · | ? | – | 21µM
Cc1ccc(OCCN2CCN(C(=O)CCC(=O)Nc3nnc(CC(C)C)s3)CC2)cc1 | – | 10.3µM | · | 11.2µM | – | ?
OCCN1CCN(C2Cc3cc(Cl)ccc3Sc3ccc(Cl)cc32)CC1 (centres undefined) (tested in a mixture with another compound) | – | ? | -98 | ? | 10µM | 23µM
CCOc1ccc(Cn2c(CNS(=O)(=O)c3cccs3)nc3cccnc32)cc1 | – | 23µM | · | – | – | ?
COC(=O)c1ccccc1-c1cc(C)cc2c1OC(CNC(=O)c1cnc(C)cn1)C2 (centres undefined) | · | 18µM | · | · | · | –[9.04 µM]
Cc1onc(-c2c(F)cccc2Cl)c1C(=O)N(C)CCc1ccccn1 | – | – | – | – | – | –
CCCCCCC1=Cc2cc(OC)c(OC)cc2C(C(C(C)=O)C(=O)OCC)O1 (centres undefined) | –[21 µM] | · | · | · | · | ·
SMILES | TDP1 inh | DT40 TDP1 no CPT | IL1B secr inh | TGFb SMAD3 inh | HepG2 tox | TDP1 cell CPT
CC(C)(C)S(=O)N1Cc2cc(C(=O)NCc3ccc4c(c3)OCO4)nc(-c3cccc(-c4ccncc4)c3)c2[C@H]1CCO (some centres undefined) | · | ? | ? | – | – | ?
COC(=O)c1ccc(OCC(=O)N2CCCc3ccccc32)cc1 | – | – | – | – | – | –
COc1cc(/C=C/c2noc(-c3ccccc3O)n2)cc(OC)c1OC | – | ? | – | ? | – | –
NS(=O)(=O)OCC1CCCCC1 | · | – | – | – | – | –
CCC(=O)Nc1ccc(CC)cc1-c1nc2ccccc2n(CC(=O)Nc2cccc(OC)c2)c1=O | – | – | · | – | – | ?
Cc1cc(C)cc(N2CC(c3nc(-c4cccc(Cl)c4)no3)CC2=O)c1 (centres undefined) | – | – | · | ? | – | ?
O=c1c2cccnc2n(Cc2cccc(F)c2)c(=O)n1Cc1ccc(F)cc1 | – | ? | · | – | – | ?
Cc1nn(Cc2c(F)c(F)c(F)c(F)c2F)c(C)c1NC(=O)c1ccc(COc2ccc(F)cc2)o1 | – | 21µM | ? | ? | – | 16µM
O=C(NCCc1c[nH]c2ccccc12)C(=O)c1c[nH]c2ccccc12 | – | 14.6µM | – | ? | – | ?
COc1cc2oc3ccc(C#Cc4ccccn4)cc3c(=O)c2cc1OC | · | 23µM | – | – | – | ?
COc1c(C)cccc1C(=O)Nc1ccc(Cl)c(-c2nc3cc(C)ccc3o2)c1 | – | 9.2µM | · | ? | – | 14.6µM
Cc1ccccc1-c1ccc2ncnc(N3CCNCC3)c2c1 | · | – | · | · | · | –
COC(=O)c1ccc(C23CC2(C(NP(=O)(c2ccccc2)c2ccccc2)c2ccccc2)C3)cc1 (centres undefined) | – | · | · | · | · | ·
O=C(Nc1ccc(S(=O)(=O)NCC2CCCO2)cc1)c1ccc(Cl)cc1[N+](=O)[O-] (centres undefined) | – | ? | – | – | – | 8.2µM
COC(=O)C1=C(C(=O)OC)[C@@H]2Nc3ccccc3[C@@]23C[C@@H](C(=O)OC)N(S(=O)(=O)c2c(C)noc2C)C3=N1 | –[12.3 µM] | · | · | · | · | ·
Fc1cccc(NC(=S)NNc2c3ccccc3nc3ccccc23)c1 | – | 0.92µM | – | ? | – | 1.3µM
COc1ccccc1-c1cc(NCc2ccccc2)ncn1 | · | 5.8µM | · | · | · | 6.5µM
COc1ccc(CNC(=O)c2ccc3c(c2)N=C(C)c2c(C)ccc(C)c2S3)cc1 | – | · | · | ? | – | ·
COc1cc(CNCCN(C)C)c(Br)cc1OC1CCCC1 | · | ? | – | – | – | 18µM
O=[N+]([O-])c1c(NCCCO)cc(N2CCCCCC2)c2nonc12 | · | ? | – | ? | – | –
CC(CC(=O)Nc1ccc(F)cc1)S(=O)(=O)c1cc2c3c(c1)CCN3C(=O)CC2 (centres undefined) | – | – | · | – | – | –
Cc1ccc2[nH]c3c(c2c1)CN(C(=O)CN1CCN(C(=O)c2ccco2)CC1)CC3 | – | · | · | · | · | ·
Cc1cn(C2CC3OCC(NC(=O)C(NC(=O)OC(C)(C)C)C(C)OCc4ccccc4)C3O2)c(=O)[nH]c1=O (centres undefined) | – | · | · | – | – | ·
